# Results taken from PubChem BioAssay (NCI).
# Compounds without any hit were thinned out: in the full panel of roughly 83,000, 20% have a hit.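 Values shown are percent growth following 48 h exposure of cells in 96-well plates to a single concentration of compound; below 10 was considered active.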 Values without a mark were called inactive. Calls of active or inactive are those of the source.
# Key:
# Assay in all cases: NCI-60 one-dose screen, 48 h (100 = growth as untreated, 0 = no growth, -100 = all killed)
# Conditions in all cases: 10 µM unless noted
# SR leukemia = test system: SR leukemia
# RPMI-8226 leukemia = test system: RPMI-8226 leukemia
# OVCAR-8 ovarian = test system: OVCAR-8 ovarian
# OVCAR-5 ovarian = test system: OVCAR-5 ovarian
# OVCAR-4 ovarian = test system: OVCAR-4 ovarian
# SK-OV-3 ovarian = test system: SK-OV-3 ovarian
# IGROV1 ovarian = test system: IGROV1 ovarian
# OVCAR-3 ovarian = test system: OVCAR-3 ovarian
# NCI/ADR-RES ovarian = test system: NCI/ADR-RES ovarian
# T-47D breast = test system: T-47D breast
# BT-549 breast = test system: BT-549 breast
# MDA-MB-435 melanoma = test system: MDA-MB-435 melanoma
# SW-620 colon = test system: SW-620 colon
# MCF7 breast = test system: MCF7 breast
# HCT-116 colon = test system: HCT-116 colon
# HCC-2998 colon = test system: HCC-2998 colon
# KM12 colon = test system: KM12 colon
# HS 578T breast = test system: HS 578T breast
SMILES,growth (SR leukemia) [%],growth (RPMI-8226 leukemia) [%],growth (OVCAR-8 ovarian) [%],growth (OVCAR-5 ovarian) [%],growth (OVCAR-4 ovarian) [%],growth (SK-OV-3 ovarian) [%],growth (IGROV1 ovarian) [%],growth (OVCAR-3 ovarian) [%],growth (NCI/ADR-RES ovarian) [%],growth (T-47D breast) [%],growth (BT-549 breast) [%],growth (MDA-MB-435 melanoma) [%],growth (SW-620 colon) [%],growth (MCF7 breast) [%],growth (HCT-116 colon) [%],growth (HCC-2998 colon) [%],growth (KM12 colon),growth (HS 578T breast) [%]
COC(=O)C(Cc1ccccc1)Nc1nc(NC(Cc2ccccc2)C(=O)OC)nc(N2CCOCC2)n1 (stereo unspecified),100,98.5,99.6,106,107,103,98.6,111,111,101,112,105,112,97.8,99.2,110,99.7%,
CCCSc1nc(Nc2ccc(/C(C)=N\NC(N)=S)cc2)c(C#N)c(-c2ccccc2)n1,57.1,67.5,56,85.5,58.7,125,86.9,31.4,53.5,63.4,,87.5,84.1,47.9,49,89.5,54.9%,62.5
COc1ccc(/C(N)=N/C(N)=N/c2nc3ccccc3s2)cc1,13.4,43.6,97.3,103,76.5,99.6,49.8,96,35,80.4,,20.3,65.4,71.2,79.6,91.9,-11.5% (active),81.3
